Here are results for 15 molecules from PubChem BioAssay (EPA / NIEHS).

For orientation: AC50 means the midpoint of the concentration-response curve, whichever way the signal moves.

For test [1], the target named is Estrogen receptor (Homo sapiens) (UniProt P03372). The test can be described thus: OT_ER_ERaERa_1440: Odyssey Thera (OT) 24-hour HEK293T Protein-Complementation Assay for Estrogen Receptor-alpha/-alpha Homodimer (AID 2283349).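 Also: hits raise fluorescence above DMSO for agonists and antagonists alike.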 Put shortly:
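Cells (HEK293T) carrying the fragment-tagged ERα LBD (aa 310-547) pair are treated with chemical for 24 hours. Nuclear and/or cytoplasmic fluorescence is then quantified on a laser scanning cytometer. Activity is scored as signal gain against DMSO.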

Test [2] has the same target. The test can be described thus: OT_ER_ERaERa_0480: Odyssey Thera (OT) 8-hour HEK293T Protein-Complementation Assay for Estrogen Receptor-alpha/-alpha Homodimer (AID 2283351).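 Also: rise in fluorescence from reassembled reporter fragments on ERα LBD homodimer in nucleus or whole cell.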 Put shortly:
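Read-out: fluorescence intensity rise relative to DMSO, nuclear for agonists, nuclear plus cytoplasmic for antagonists. Construct is the ERα LBD (aa 310-547) homodimer fragment-complementation pair, stably expressed in HEK293T; exposure 8 h.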

Test [3] concerns the target Estrogen receptor (Homo sapiens) + Estrogen receptor beta (Homo sapiens) (UniProt P03372+Q92731). The test can be described thus: OT_ER_ERaERb_1440: Odyssey Thera (OT) 24-hour HEK293T Protein-Complementation Assay for Estrogen Receptor-alpha/-beta Homodimer (AID 2283356).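 Also: heteromer of ER alpha and ER beta binding domains; hits raise reporter fluorescence and both agonists and antagonists give an increase.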 Put shortly:
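HEK293T stably expressing a PCA of ER alpha LBD (aa 310-547) and ER beta LBD (aa 263-489). After 24 h compound exposure, mean fluorescence intensity in nucleus (agonists) or nucleus and cytoplasm (antagonists) measured by laser scanning cytometry versus vehicle.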

Test [4] has as its target Peroxisome proliferator-activated receptor gamma (Homo sapiens) (UniProt P37231). Kind of test: NVS_NR_hPPARg: NovaScreen (NVS) Nuclear Receptor Binding Assay for human Peroxisome Proliferator-activated Receptor gamma (PPARg) (AID 2283370). Put shortly: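 Cell-free fluorescence polarization binding to human PPARg protein, read 2 h after dosing. Primary screen in duplicate at 25 uM, actives followed in concentration series; loss of signal relative to DMSO scored.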

The target of test [5] is Estrogen receptor (Homo sapiens) (UniProt P03372). The test can be described thus: OT_ERa_GFPERaERE_0480: Odyssey Thera (OT) 8-hour HeLa Transcription Induction Assay for Estrogen Receptor (AID 2283381; active = hit-call score of the fitted dose curve at least 0.9, where 1 is the maximum; inactive = score below 0.9). Put shortly:
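GFP-ERE reporter, HeLa, 8 h exposure. Readout: fluorescence microscopy, high-content image analysis. Fit direction positive vs DMSO negative control.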

The target is the same in test [6]. Kind of test: OT_ERa_GFPERaERE_0120: Odyssey Thera (OT) 2-hour HeLa Transcription Induction Assay for Estrogen Receptor (AID 2283382). Put shortly: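 Fluorescence microscopy read-out: inducible fluorescent protein reporter in HeLa cells, imaged 2 h post-dose. Signal increase over DMSO negative control fitted as single primary endpoint via high content image analysis.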

A short description of test [7]: CCTE_Deisenroth_5AR_NBTE_donor: CCTE's 5alpha-reductase NanoBRET Target Engagement Assay […], Deisenroth Lab (AID 2284319; active = hit-call score of the fitted dose curve at least 0.9, where 1 is the maximum; inactive = score below 0.9). As to conditions: actives raise or lower the signal. Put shortly: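 Donor NanoLuc luminescence at 460-20 nm is the read-out, serving artifact detection. Transiently expressed SRD5A2-NanoLuc in HEK293T; 5 h total chemical exposure, testosterone tracer added for the final 2 h; fitting bidirectional relative to DMSO baseline.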

Another test relates to SRD5A2 (gene 6716). The test can be described thus: CCTE_Deisenroth_5AR_NBTE_ratio: CCTE's 5alpha-reductase NanoBRET Target Engagement Assay - Ratio, Deisenroth Lab (AID 2284322; active = hit-call score of the fitted dose curve at least 0.9, where 1 is the maximum; inactive = score below 0.9). As to conditions: actives raise or lower the signal. Put shortly:
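SRD5A2-NanoLuc HEK293T; cmpd 10 nM-29.9 uM, 3 h preinc + testosterone tracer 2 h; NanoBRET ratio 650/460; bidirectional fit vs DMSO.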
Background: Bioluminescence resonance energy transfer reports proximity on the nanometre scale.

The target of test [8] is Cytochrome P450 2C19 (Homo sapiens) (UniProt P33261). Kind of test: NVS_ADME_hCYP2C19: NovaScreen (NVS) CYP450-related Enzyme Activity (ADME) Assay for human CYP2C19 (AID 2283113).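 As to AC50: potency for inhibition seen as loss of fluorescent signal.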 Put shortly: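 Cell-free recombinant human CYP2C19 from insect cells, fluorescent substrate; activity read by fluorescence intensity 1 h after dosing. Primary screen in duplicate at 10 uM; actives retested in concentration series. Signal loss versus acetonitrile negative control.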

Test [9] can be described thus: CCTE_Shafer_MEA_dev_firing_rate_mean: CCTE's Neural Network Formation Assay for Mean Firing Rate, Shafer Lab (AID 2284031; active = hit-call score of the fitted dose curve at least 0.9, where 1 is the maximum; inactive = score below 0.9;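 as to AC50: curve fitted for loss of firing so AC50 reflects decreased mean firing rate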). Put shortly:
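Read-out: spike count/recording length, averaged over active electrodes, then AUC across days 5, 7, 9, 12. Rat cortical cultures on MEA; continuous 12-day exposure, media and treatment renewed DIV 5, 9; DMSO baseline.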

The nature of test [10]: CCTE_Shafer_MEA_dev_per_burst_spike_percent: CCTE's Neural Network Formation Assay for Percent of Spikes in a Burst, Shafer Lab (AID 2284032; active = hit-call score of the fitted dose curve at least 0.9, where 1 is the maximum; inactive = score below 0.9;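 as to AC50: fitted as a decrease in burst spike percentage below DMSO baseline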). Put shortly:
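Value is trapezoidal AUC over recordings on days 5, 7, 9 and 12 of the well-mean fraction of spikes falling in single-electrode bursts; rat cortical cultures exposed continuously from plating, treatment renewed DIV 5 and 9, fitted downward against DMSO.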

The nature of test [11]: CCTE_Shafer_MEA_dev_active_electrodes_number: CCTE's Neural Network Formation Assay for Number of Active Electrodes, Shafer Lab (AID 2284040).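 As to AC50: potency for loss of active electrodes versus DMSO so lower counts are hits.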 Put shortly: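 Developing rat cortical networks on MEAs, exposed DIV 0–12. Value is the AUC of active-electrode counts (≥5 spikes/min) from days 5, 7, 9, 12, relative to DMSO.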
Test [12] deals with Androgen Receptor/SRC-1 Co-activator, AR (gene 367) (UniProt P10275). Kind of test: OT_AR_ARSRC1_0960: Odyssey Thera (OT) 16-hour HEK293T Protein-Complementation Assay for Androgen Receptor/SRC-1 Co-activator (AID 2283353).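 Also: actives raise the signal above DMSO so potency reflects increased AR and SRC-1 complex.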 Put shortly:
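Readout: 488 nm nuclear-to-cytoplasmic fluorescence ratio from imaging of at least 400 cells per image, 16 h post-dose. Reporter is Venus YFP complementation between AR and SRC-1 fusions, stably expressed in HEK293T; activity scored upward relative to DMSO.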

Test [13] shares this target. Kind of test: OT_AR_ARSRC1_0480: Odyssey Thera (OT) 8-hour HEK293T Protein-Complementation Assay for Androgen Receptor/SRC-1 Co-activator (AID 2283354).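 Also: hits raise the complementation signal above DMSO so AC50 marks enhancers.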 Put shortly:
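Split-Venus PCA, stable HEK293T, AR/SRC-1 fusions; 8 h exposure. Readout: 488nm N/C fluorescence ratio, ≥400 cells/image; fitted upward vs DMSO baseline.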

Test [14] concerns the target Agonist Androgen Response Element (ARE), AR (gene 367) (UniProt P10275). The test can be described thus: OT_AR_ARELUC_AG_1440: Odyssey Thera (OT) 24-hour CHO-K1 Luciferase Assay for Agonist Androgen Response Element (ARE) (AID 2283379). Put shortly:
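Gain-of-signal reporter endpoint: cells (CHO-K1, hamster) are treated 24 h, luciferin/ATP reagent added, and luminescence compared with DMSO baseline.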

For another test, the target named is AR (gene 367) (UniProt P10275). The test can be described thus: ACEA_AR_antagonist_80hr: ACEA Biosciences xCELLigence Real-Time Cell Analysis on Androgen Receptor Antagonism for Proliferation (AID 2283787).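 Also: 22Rv1 human prostate cancer cells with growth followed by electrical impedance; hits lower the impedance growth signal relative to DMSO.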 Put shortly:
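Measures real-time proliferation of 22Rv1 prostate cancer cells by electrode impedance at 80 hours after dosing. Test articles ran at eight concentrations (1:4 steps, top 100 uM final) in biological duplicate.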

The target in test [15] is Nucleoli Translocation, AR (gene 367) (UniProt P10275). Kind of test: UPITT_HCI_U2OS_AR_TIF2_Nucleoli_Agonist: University of Pittsburgh U2OS Androgen Receptor-Transcriptional Intermediary Factor 2 (AR-TIF2) Agonism High Content Imaging Assay for Nucleoli Translocation (AID 2283998). Put shortly: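 U2OS cells expressing RFP-tagged human AR and GFP-tagged TIF2; red fluorescence in nucleoli quantified by high-content imaging. Primary screen at 20 uM final (0.2% DMSO); concentration-response 0.195–50 uM (0.5% DMSO), fitted upward versus DMSO.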
Nucleoli Translocation, AR (gene 367), sequence (P10275 whole entry, looked up): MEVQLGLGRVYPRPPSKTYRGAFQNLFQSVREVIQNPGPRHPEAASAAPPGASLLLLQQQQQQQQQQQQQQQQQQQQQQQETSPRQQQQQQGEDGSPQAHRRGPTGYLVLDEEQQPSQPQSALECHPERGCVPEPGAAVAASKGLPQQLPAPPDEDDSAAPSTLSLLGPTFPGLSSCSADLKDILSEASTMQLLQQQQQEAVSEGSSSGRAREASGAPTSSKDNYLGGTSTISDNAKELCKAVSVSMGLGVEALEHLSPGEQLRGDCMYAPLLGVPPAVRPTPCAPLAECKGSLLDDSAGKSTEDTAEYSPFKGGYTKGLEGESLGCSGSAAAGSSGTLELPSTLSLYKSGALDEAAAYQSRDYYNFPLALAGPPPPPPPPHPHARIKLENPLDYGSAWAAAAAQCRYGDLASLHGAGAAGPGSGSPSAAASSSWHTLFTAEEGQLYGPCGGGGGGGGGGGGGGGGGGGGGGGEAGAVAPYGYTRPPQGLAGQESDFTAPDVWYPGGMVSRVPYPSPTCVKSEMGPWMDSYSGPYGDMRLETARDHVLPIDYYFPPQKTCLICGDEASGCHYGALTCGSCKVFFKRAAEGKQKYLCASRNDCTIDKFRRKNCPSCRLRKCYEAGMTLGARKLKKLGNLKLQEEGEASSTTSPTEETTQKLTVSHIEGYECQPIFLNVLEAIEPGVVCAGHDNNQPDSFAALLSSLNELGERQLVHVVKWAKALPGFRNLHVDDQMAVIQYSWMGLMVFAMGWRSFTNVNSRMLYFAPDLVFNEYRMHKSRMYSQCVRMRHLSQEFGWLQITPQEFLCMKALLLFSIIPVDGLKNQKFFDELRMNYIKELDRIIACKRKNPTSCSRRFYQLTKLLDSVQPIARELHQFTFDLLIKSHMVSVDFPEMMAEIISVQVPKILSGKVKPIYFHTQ

The target in test [16] is Ratio of Nucleoli Translocation and Cytoplasm, AR (gene 367) (UniProt P10275). The test can be described thus: UPITT_HCI_U2OS_AR_TIF2_Nucleoli_Cytoplasm_Ratio_Antagonist: University of Pittsburgh U2OS Androgen Receptor-Transcriptional Intermediary Factor 2 (AR-TIF2) Antagonism High Content Imaging Assay for Ratio of Nucleoli Translocation and Cytoplasm (AID 2283999).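 Also: antagonists lower the DHT-driven ratio of nucleolar to cytoplasmic red signal.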 Put shortly: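 Read-out is the ratio of nucleolar to cytoplasmic AR-RFP fluorescence, imaged by high-content microscopy in U2OS cells coexpressing TIF2-GFP. Single-point 20 uM screen, triplicate confirmation, then 0.195–50 uM dose response; activity referenced to DHT baseline.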
Ratio of Nucleoli Translocation and Cytoplasm, AR (gene 367), sequence (P10275 whole entry, looked up): as above

Test [17] concerns the target human Matrix Metalloproteinase-9 (MMP9), MMP9 (gene 4318) (UniProt P14780). Kind of test: NVS_ENZ_hMMP9: NovaScreen (NVS) Enzymatic Assay for human Matrix Metalloproteinase-9 (MMP9) (AID 2283190).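 Also: cell-free recombinant MMP9 protease activity read by fluorescent substrate signal; active means inhibition seen as loss of fluorescence signal versus DMSO.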 Put shortly:
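Extracted enzyme, fluorescent substrate, 1 h post-dose read. Single conc 25 uM in duplicate, then concentration series for actives. Activity = signal loss relative to DMSO negative control.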

A further test deals with TTR (gene 7276). Kind of test: CCTE_GLTED_hTTR_0.125uM: CCTE's human Transthyretin (hTTR) Inhibition Assay, with 0.125uM TTR, Great Lakes Toxicology and Ecology Division (GLTED) Lab (AID 2284431; active = hit-call score of the fitted dose curve at least 0.9, where 1 is the maximum; inactive = score below 0.9). Put shortly:
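Cell-free displacement of ANSA probe from 0.125uM TTR after 2 h incubation with chemical. Fluorescence read at 380 nm excitation/475 nm emission; loss of signal relative to DMSO indicates T4-site displacement.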

Results filed as inconclusive are left out. Some compounds were tested as several samples or in several runs, with calls that do not always agree. Active and inactive are the calls of the source. The calls were made as follows, unless noted: active = hit-call score of the fitted dose curve at least 0.9, where 1 is the maximum; inconclusive = response in the unintended direction; inactive = score below 0.9.

Estrogen receptor (Homo sapiens), sequence (P03372 whole entry, looked up, the tested form may be a part): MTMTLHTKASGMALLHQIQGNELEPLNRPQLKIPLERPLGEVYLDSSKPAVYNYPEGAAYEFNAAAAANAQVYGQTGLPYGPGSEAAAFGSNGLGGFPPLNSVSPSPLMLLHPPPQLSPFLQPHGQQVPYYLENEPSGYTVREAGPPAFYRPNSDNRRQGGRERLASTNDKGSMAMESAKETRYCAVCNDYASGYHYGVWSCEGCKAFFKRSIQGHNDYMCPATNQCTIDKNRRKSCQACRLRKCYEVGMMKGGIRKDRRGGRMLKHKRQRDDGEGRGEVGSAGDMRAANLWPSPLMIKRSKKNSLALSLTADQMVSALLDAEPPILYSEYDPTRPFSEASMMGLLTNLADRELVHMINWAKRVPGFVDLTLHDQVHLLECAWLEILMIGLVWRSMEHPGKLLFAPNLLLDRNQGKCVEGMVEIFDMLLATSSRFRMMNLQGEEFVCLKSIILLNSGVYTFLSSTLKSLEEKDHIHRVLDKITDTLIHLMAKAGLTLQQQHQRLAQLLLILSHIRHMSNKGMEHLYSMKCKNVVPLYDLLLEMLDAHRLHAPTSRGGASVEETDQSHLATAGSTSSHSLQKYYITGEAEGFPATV
Androgen Receptor/SRC-1 Co-activator, AR (gene 367), sequence (P10275 whole entry, looked up, the tested form may be a part): as the sequence (P10275 whole entry, looked up) above
Agonist Androgen Response Element (ARE), AR (gene 367), sequence (P10275 whole entry, looked up): as above
AR (gene 367), sequence (P10275 whole entry, looked up): as above
Peroxisome proliferator-activated receptor gamma (Homo sapiens), sequence (P37231 whole entry, looked up): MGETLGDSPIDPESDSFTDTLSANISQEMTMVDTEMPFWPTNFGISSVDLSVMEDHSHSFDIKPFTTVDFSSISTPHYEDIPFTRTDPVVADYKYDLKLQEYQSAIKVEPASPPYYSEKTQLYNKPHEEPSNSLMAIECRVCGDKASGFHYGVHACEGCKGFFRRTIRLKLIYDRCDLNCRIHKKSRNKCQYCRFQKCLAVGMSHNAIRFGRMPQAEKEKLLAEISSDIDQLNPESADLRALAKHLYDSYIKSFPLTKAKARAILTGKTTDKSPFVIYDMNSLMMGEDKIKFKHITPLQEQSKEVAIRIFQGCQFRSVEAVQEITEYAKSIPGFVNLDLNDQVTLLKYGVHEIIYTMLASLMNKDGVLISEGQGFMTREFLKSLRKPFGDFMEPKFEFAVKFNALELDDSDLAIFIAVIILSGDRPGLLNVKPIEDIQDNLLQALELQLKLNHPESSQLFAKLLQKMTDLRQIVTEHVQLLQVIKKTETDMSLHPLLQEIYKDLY
Estrogen receptor (Homo sapiens) + Estrogen receptor beta (Homo sapiens), sequence (P03372 whole entry, looked up, the tested form may be a part): as the sequence (P03372 whole entry, looked up, the tested form may be a part) above
Estrogen receptor (Homo sapiens) + Estrogen receptor beta (Homo sapiens), sequence (Q92731 whole entry, looked up, the tested form may be a part): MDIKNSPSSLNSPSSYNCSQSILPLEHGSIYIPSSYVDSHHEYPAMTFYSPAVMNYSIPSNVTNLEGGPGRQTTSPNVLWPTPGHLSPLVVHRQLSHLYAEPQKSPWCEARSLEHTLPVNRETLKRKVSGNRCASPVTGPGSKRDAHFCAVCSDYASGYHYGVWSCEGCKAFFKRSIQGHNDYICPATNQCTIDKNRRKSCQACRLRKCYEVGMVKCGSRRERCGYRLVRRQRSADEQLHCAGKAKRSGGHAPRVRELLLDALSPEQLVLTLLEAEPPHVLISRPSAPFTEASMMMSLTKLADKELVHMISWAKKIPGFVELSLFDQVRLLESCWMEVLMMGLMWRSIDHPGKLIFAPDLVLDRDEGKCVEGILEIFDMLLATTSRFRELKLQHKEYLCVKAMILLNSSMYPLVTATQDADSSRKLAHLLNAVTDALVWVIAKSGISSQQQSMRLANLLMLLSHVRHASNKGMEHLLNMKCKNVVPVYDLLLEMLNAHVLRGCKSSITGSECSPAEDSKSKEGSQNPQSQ
human Matrix Metalloproteinase-9 (MMP9), MMP9 (gene 4318), sequence (P14780 whole entry, looked up): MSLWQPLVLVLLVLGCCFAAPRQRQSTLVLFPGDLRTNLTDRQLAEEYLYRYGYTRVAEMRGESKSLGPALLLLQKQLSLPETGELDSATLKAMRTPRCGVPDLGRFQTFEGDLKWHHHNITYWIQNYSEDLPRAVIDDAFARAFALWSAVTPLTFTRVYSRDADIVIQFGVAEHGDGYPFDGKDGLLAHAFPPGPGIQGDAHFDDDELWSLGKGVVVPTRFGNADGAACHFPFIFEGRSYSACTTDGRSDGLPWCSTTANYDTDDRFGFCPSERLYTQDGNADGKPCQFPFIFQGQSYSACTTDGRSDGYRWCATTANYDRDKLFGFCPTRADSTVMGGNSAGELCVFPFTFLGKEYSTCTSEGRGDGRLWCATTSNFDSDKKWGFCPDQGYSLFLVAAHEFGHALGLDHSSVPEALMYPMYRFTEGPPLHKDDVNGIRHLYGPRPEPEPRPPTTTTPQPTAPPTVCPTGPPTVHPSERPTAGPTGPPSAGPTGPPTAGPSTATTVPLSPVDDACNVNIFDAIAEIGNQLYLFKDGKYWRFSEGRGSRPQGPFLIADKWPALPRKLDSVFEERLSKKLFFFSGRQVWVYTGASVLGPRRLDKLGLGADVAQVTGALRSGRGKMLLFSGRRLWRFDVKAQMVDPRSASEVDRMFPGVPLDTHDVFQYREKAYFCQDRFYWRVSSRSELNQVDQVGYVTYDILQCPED

In the case of `c1ccc(P(c2ccccc2)c2ccccc2)cc1`, the molecule was called inactive in test [1]. Further, the half-maximal activity concentration (AC50) in test [2] was 60.6 µM (active); in [3], 64.4 µM (active); in test [4], 14.9 µM (active); in [5], 84.1 µM (active); in test [6], 17 µM (active).

`CCCCCCCCCCCCCCCC[N+](C)(C)C`: the half-maximal activity concentration (AC50) in test [7] is 16.3 µM (active). The result in the test on SRD5A2 (gene 6716) was inactive.

Regarding `O=C(O)CCl`, the result in test [4] was inactive.

In the case of `CC(Cc1ccc(C(C)(C)C)cc1)CN1C[C@@H](C)O[C@@H](C)C1` (some centres undefined), in test [8], the concentration at half-maximal activity (AC50) is 6.83 µM (active).

Regarding `Cc1ccc(OP(=O)(Oc2ccc(C)cc2)Oc2ccc(C)cc2)cc1` (tested in a mixture with another compound), the call in test [9], in test [10] and in [11] was inactive.

Consider `CC1(C)[C@H](C(=O)O[C@H](C#N)c2cccc(Oc3ccccc3)c2)[C@@H]1C=C(Br)Br`, for which the concentration at half-maximal activity (AC50) was 0.134 µM (active) in [8]; 50 µM (active) in the test with AR (gene 367); 3.1 µM (active) in test [9]; 7.16 µM (active) in [10]; 8.89 µM (active) in test [11]. In addition, the molecule was called inactive (in test [8]; in test [12]; in test [13]; in test [14]; with AR (gene 367)).

`Cc1ccc(C)c2ccccc12`: the molecule was classed as inactive in test [12], in test [13], in test [14], in [15] and in [16].

In the case of `COc1cc(OC)nc(Oc2cccc(Oc3nc(OC)cc(OC)n3)c2C(=O)O)n1`, the outcome (in test [12]; in test [13]; in test [4]; in [14]; in the test with AR (gene 367); in [16]) was inactive.

Take `CC(=O)c1cc2c(cc1C)C(C)(C)C(C)CC2(C)C` (centres undefined): the call (in test [7]; in the test with SRD5A2 (gene 6716)) was inactive.

For the molecule `C=COCCCl`, the molecule was classed as inactive in test [15] and in test [16].

On to `CN(C)N`, for which the result (in [12]; in test [13]; in [14]; with AR (gene 367); in test [15]; in test [16]) was inactive.

In the case of `O=P(O)(Oc1ccccc1)Oc1ccccc1`, the call in test [1], in test [2], in test [3], in test [5], in test [6] and in test [7] was inactive. Besides, the result in the test on SRD5A2 (gene 6716) was inactive.

Turning to `N#Cc1cccc(C#N)c1`, the half-maximal activity concentration (AC50) in test [17] is 7.24 µM (active).

As to `CCOC(=O)COc1ccc(Cl)cc1Cl`, the AC50 in the test on TTR (gene 7276) is 19.4 µM (active).

With `CCOC(=O)NC(=S)Nc1ccccc1NC(=S)NC(=O)OCC`, the concentration at half-maximal activity (AC50) in test [8] was 2.84 µM (active).
